# Measured values taken from PubChem BioAssay.
# Active and inactive are the calls of the source.
# Tests used:
# [1] = E. coli DRC41 culture turbidity changes, primary screen, E. coli filamentation inducer project, strain DRC41, OD650, 48 h (AID 1152);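 note: E. coli MC1000 strain DRC41 lacking acrAB efflux pump and sulA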; conditions: E. coli DRC41 (acrAB sulA), higher = more signal, called active from +8 up or from −8 down
# [2] = small-molecule binders of probe aLefty1, primary screen, biochemical, small-molecule microarray, 635/667 nm fluorescence (AID 1153); conditions: higher = more signal;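 note: score merges spot fluorescence with signal-to-noise ratio from the scanned slide images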
# [3] = PSAC antagonists in infected red cells, primary screen, cell-based, P. falciparum Indochina, OD700, 1 h (AID 1154); conditions: P. falciparum Indochina infected RBC osmotic lysis, higher = more signal, called active from +8 up or from −8 down
# [4] = PSAC antagonists in infected red cells, primary screen, cell-based, P. falciparum Indochina, OD700, 2 h (AID 1155);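 note: lysis reports solute entry through the parasite surface anion channel PSAC; channel blockers reduce lysis of infected cells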; conditions: P. falciparum Indochina infected erythrocytes, osmotic lysis OD700; higher = more signal, called active from +8 up or from −8 down
# [5] = osmotic lysis modulators in infected erythrocytes, primary screen, PSAC antagonist project, cell-based, P. falciparum Indochina, OD700, 3 h (AID 1156); conditions: higher = more signal, called active from +8 up or from −8 down
# [6] = PSAC antagonists in infected red cells, primary screen, cell-based, P. falciparum Indochina, OD700, 18 h (AID 1157); conditions: P. falciparum Indochina infected erythrocytes, osmotic lysis OD700, 18 h; higher = more signal, called active from +8 up or from −8 down
# [7] = modulators of S6 phosphorylation in cells, primary screen, cell-based, A549, cytoblot, luminescence, serum-stimulated (AID 1158); conditions: A549 phospho-S6 cytoblot, 5 h, higher = more signal;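 note: serum-stimulated A549 lung adenocarcinoma cells; signal is phosphorylated S6 detected by cytoblot immunostaining with HRP secondary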
# [8] = target: NADPH oxidase 2 (Homo sapiens) (UniProt P04839); assay: NOX2-dependent H2O2 signal modulators, primary screen, NOX inhibitor project, cell-based, HEK293-NOX2, PMA-stimulated, Amplex Red fluorescence (AID 1159); conditions: 45 min, higher = more signal, called active from +8 up or from −8 down; note: test concentration not given here
# NADPH oxidase 2 (Homo sapiens), sequence (P04839 whole entry, looked up): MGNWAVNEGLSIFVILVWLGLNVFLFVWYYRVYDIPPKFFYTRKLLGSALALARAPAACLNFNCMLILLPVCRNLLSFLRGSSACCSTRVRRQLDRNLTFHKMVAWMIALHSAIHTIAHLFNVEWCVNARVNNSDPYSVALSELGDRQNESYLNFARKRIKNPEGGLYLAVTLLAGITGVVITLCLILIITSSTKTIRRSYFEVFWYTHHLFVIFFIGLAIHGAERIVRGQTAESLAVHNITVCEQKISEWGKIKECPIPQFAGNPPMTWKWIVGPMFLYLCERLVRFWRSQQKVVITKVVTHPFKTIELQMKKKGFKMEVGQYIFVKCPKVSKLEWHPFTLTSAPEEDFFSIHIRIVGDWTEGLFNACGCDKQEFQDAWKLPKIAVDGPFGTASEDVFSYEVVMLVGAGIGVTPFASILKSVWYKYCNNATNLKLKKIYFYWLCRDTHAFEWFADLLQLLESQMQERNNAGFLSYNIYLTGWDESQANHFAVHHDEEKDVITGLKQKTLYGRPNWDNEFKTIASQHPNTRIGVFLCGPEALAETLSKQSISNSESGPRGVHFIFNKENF
# [9] = target: NADPH oxidase 4 (Homo sapiens) (UniProt Q9NPH5); assay: NOX4-dependent H2O2 signal modulators, primary screen, NOX inhibitor project, cell-based, HEK293-NOX4, tetracycline-induced, Amplex Red fluorescence (AID 1160); conditions: 45 min, higher = more signal, called active from +8 up or from −8 down
# NADPH oxidase 4 (Homo sapiens), sequence (Q9NPH5 whole entry, looked up): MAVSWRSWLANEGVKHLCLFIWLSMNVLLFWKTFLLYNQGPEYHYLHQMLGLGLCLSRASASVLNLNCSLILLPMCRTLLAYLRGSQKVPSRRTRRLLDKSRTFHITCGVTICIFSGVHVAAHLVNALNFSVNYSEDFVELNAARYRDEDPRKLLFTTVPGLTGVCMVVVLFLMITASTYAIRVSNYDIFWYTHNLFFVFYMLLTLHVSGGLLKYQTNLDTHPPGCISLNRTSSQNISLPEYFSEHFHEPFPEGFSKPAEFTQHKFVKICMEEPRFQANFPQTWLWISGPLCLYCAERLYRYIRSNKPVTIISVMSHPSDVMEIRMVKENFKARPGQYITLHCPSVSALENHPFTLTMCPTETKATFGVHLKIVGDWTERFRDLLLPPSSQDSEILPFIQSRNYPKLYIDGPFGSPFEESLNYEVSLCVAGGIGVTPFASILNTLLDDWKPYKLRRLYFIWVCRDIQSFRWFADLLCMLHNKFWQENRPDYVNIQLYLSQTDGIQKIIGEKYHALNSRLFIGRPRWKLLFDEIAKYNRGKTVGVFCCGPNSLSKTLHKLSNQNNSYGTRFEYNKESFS
# [10] = target: NADPH oxidase 5 (Homo sapiens) (UniProt Q96PH1); assay: NOX5-dependent H2O2 signal modulators, primary screen, NOX inhibitor project, cell-based, HEK293-NOX5, Amplex Red fluorescence (AID 1161); conditions: HEK293-NOX5, ionomycin, 45 min, higher = more signal
# NADPH oxidase 5 (Homo sapiens), sequence (Q96PH1 whole entry, looked up): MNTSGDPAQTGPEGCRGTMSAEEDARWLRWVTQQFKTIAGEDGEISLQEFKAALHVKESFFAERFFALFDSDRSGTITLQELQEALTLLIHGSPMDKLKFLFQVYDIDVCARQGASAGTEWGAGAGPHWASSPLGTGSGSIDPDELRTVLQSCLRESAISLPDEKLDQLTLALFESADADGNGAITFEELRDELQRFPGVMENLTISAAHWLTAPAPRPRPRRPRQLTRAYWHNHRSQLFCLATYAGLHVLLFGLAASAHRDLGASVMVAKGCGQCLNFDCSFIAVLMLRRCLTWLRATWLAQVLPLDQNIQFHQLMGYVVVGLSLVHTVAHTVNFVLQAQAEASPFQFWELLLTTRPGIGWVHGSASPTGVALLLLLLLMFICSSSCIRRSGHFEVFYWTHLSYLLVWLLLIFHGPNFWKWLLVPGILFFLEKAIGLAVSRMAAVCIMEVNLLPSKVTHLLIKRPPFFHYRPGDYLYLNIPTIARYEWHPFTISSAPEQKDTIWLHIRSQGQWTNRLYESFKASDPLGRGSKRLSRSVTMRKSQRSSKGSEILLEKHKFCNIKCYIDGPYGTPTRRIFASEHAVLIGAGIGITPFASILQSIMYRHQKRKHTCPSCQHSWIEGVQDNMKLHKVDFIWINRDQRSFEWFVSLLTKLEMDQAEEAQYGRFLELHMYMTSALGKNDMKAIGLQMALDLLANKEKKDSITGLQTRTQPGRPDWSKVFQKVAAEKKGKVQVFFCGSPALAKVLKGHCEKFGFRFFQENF
SMILES,z-score [1],composite z-score [2],z-score [3],z-score [4],z-score [5],z-score [6],z-score [7],z-score [8],z-score [9],z-score [10]
O=C1C2C=CC(C(O)c3ccco3)N(Nc3ccccc3)C2C(=O)N1c1ccccc1 (stereo not given),-0.292 (inactive),-0.0302,0.89 (inactive),-0.0044 (inactive),-0.284 (inactive),0.851 (inactive),-0.647,-1.61 (inactive),-2.98 (inactive),-2.52
CC(C)c1ccc(NN2C(C(O)Cc3ccccc3)C=CC3C(=O)N(c4ccccc4)C(=O)C32)cc1 (stereo not given),-1.76 (inactive),0.181,1.93 (inactive),1.31 (inactive),0.127 (inactive),1.05 (inactive),-1.27,-0.343 (inactive),-3.62 (inactive),-2.69
CCOC(=O)C1=CCC(c2ccccc2)N(S(=O)(=O)c2ccc([N+](=O)[O-])cc2)C1 (stereo not given),-0.72 (inactive),0.0451,2.62 (inactive),0.987 (inactive),1.4 (inactive),0.46 (inactive),-0.412,0.528 (inactive),-0.114 (inactive),-0.023
CS(=O)(=O)CCOC(=O)C1=CC(CCCO)=CC(C2CC2)N(Cc2cccc(OC(F)(F)F)c2)C=C1C(=O)OCCS(C)(=O)=O (stereo not given),-1.07 (inactive),0.0392,2.65 (inactive),0.404 (inactive),-0.352 (inactive),0.675 (inactive),-0.662,0.944 (inactive),0.19 (inactive),-1.29
COC(=O)C1N=C(c2ccc(OCCCO)cc2)N(c2ccccc2)O1 (stereo not given),0.336 (inactive),0.103,24.9 (active),7.38 (inactive),1.02 (inactive),1.04 (inactive),0.417,0.943 (inactive),0.392 (inactive),-0.0493
CN(C)C(=O)[C@]1(CCS(=O)(=O)c2ccccc2)N=C(c2ccc(OCCCO)cc2)O[C@@H]1c1ccccc1,0.0024 (inactive),-0.0072,30.8 (active),25.7 (active),2.91 (inactive),6.06 (inactive),0.0637,-0.461 (inactive),1.52 (inactive),-2.3
COCCOC(=O)N1C(=O)[C@@]2(c3cc(C#CCCO)ccc31)[C@H](C(N)=O)[C@H]1C(=O)O[C@H](c3ccccc3)[C@H](c3ccccc3)N1[C@@H]2c1ccc(OCCO)cc1,-0.138 (inactive),0.157,23.4 (active),5.49 (inactive),1.88 (inactive),1.3 (inactive),0.388,1.78 (inactive),1.1 (inactive),0.785
CCOC(=O)C[C@H]1[C@H](OC(=O)c2cc3ccccc3oc2=O)[C@@H](NC(=O)c2ccc3ccccc3c2)c2cc(OCCCO)ccc2N1C(=O)Cc1ccc(OC)cc1,-0.62 (inactive),-0.0479,7.22 (inactive),0.935 (inactive),0.703 (inactive),0.525 (inactive),-0.24,3.04 (inactive),1.01 (inactive),1.94
O=C1C2C=CC(C(O)c3ccc4c(c3)OCO4)N(Nc3ccccc3)C2C(=O)N1c1ccccc1 (stereo not given),-1.27 (inactive),0.065,0.805 (inactive),0.384 (inactive),1.15 (inactive),1.39 (inactive),-0.777,-0.279 (inactive),0.756 (inactive),-1.12
CC(C)C(=C=CC[C@H](O)c1cccc(OCCO)c1)CCO,1.09 (inactive),-0.116,1.77 (inactive),-1.04 (inactive),-1.42 (inactive),-1.95 (inactive),0.28,-0.24 (inactive),0.17 (inactive),-1.29
CN(C)CCCNC(=O)[C@@H]1c2ccccc2C(=O)N(C2CCCCC2)[C@H]1c1ccc(CO)cc1,0.196 (inactive),0.2,1.1 (inactive),-0.541 (inactive),1.67 (inactive),0.253 (inactive),0.189,0.2 (inactive),0.197 (inactive),-0.301
COCCOC(=O)N1C(=O)[C@@]2(c3cc(C#CC4(O)CCCCCC4)ccc31)[C@H](C(=O)N1CCN(c3ncccn3)CC1)[C@H]1C(=O)O[C@H](c3ccccc3)[C@H](c3ccccc3)N1[C@@H]2c1ccccc1OCCO,-0.53 (inactive),0.487,1.57 (inactive),0.276 (inactive),0.547 (inactive),0.384 (inactive),-0.21,1.82 (inactive),-0.726 (inactive),1.31
CN1C(=O)[C@@]2(Cc3ccccc3)N=C(c3ccc(OCCCO)cc3)O[C@H]2c2ccccc21,-0.0237 (inactive),0.501,31.8 (active),30.4 (active),2.93 (inactive),2.65 (inactive),0.385,-1.74 (inactive),0.151 (inactive),-1.64
C=C(C(=O)CC[C@H](OC(=O)c1ccccc1-c1ccccc1C(=O)O)c1ccccc1OCCO)C(C)C,0.342 (inactive),-0.0573,6.14 (inactive),1.12 (inactive),2.1 (inactive),0.577 (inactive),-0.549,2.97 (inactive),-0.13 (inactive),-1.51
[N-]=[N+]=Nc1ccccc1C[C@]1(C(=O)O)N=C(c2ccc(OCCCO)cc2)O[C@H]1c1ccccc1,0.174 (inactive),-0.007,18.4 (active),2.83 (inactive),1.35 (inactive),0.589 (inactive),-0.138,0.22 (inactive),0.818 (inactive),0.857
COC(=O)[C@@]1(Cc2ccccc2CN=[N+]=[N-])N=C(c2ccc(OCCCO)cc2)O[C@H]1c1ccccc1CN=[N+]=[N-],-0.586 (inactive),0.0288,21.8 (active),7.79 (inactive),0.912 (inactive),1.72 (inactive),0.141,-2.2 (inactive),-0.00368 (inactive),-2.01
C=CCC(OC(C)=O)[C@@H]1[C@@H](N(Cc2cccc3ccccc23)C(=O)Cc2ccc(F)cc2)c2cc(OCCCO)ccc2N1C(=O)c1ccc(-c2ccccc2)cc1 (stereo not given in full),0.341 (inactive),0.0184,0.616 (inactive),0.743 (inactive),-0.402 (inactive),-0.278 (inactive),-0.18,0.227 (inactive),0.795 (inactive),1.77
COc1cc2c(cc1OC)CN(C(=O)[C@@H]1[C@H]3C(=O)O[C@H](c4ccccc4)[C@H](c4ccccc4)N3[C@H](c3ccc(O)cc3)[C@@]13C(=O)Nc1ccc(C#CCCO)cc13)CC2,-0.0186 (inactive),-0.149,0.125 (inactive),0.448 (inactive),1.16 (inactive),0.165 (inactive),-0.42,0.777 (inactive),0.152 (inactive),0.532
